Data published in the supplement of paper PMC11732987, “Enantioselective OTUD7B fragment discovery through chemoproteomics screening and high-throughput optimisation” (Communications Chemistry, 2025).

Columns and labels:
Experiment in all cases: log2 ratio of Biotin-Ahx-Ub-VS probe labelling (fragment/DMSO); higher = less target engagement (more negative = stronger competition), active = hit call of the paper (q ≤ 0.05, log2 ratio ≤ -1)
Details in all cases: compound concentration: 200 uM; treatment time: 3 h
USP34 = USP34 (UniProt Q70CQ2)
Sequence of USP34 (Q70CQ2 whole entry, the tested form may be a part): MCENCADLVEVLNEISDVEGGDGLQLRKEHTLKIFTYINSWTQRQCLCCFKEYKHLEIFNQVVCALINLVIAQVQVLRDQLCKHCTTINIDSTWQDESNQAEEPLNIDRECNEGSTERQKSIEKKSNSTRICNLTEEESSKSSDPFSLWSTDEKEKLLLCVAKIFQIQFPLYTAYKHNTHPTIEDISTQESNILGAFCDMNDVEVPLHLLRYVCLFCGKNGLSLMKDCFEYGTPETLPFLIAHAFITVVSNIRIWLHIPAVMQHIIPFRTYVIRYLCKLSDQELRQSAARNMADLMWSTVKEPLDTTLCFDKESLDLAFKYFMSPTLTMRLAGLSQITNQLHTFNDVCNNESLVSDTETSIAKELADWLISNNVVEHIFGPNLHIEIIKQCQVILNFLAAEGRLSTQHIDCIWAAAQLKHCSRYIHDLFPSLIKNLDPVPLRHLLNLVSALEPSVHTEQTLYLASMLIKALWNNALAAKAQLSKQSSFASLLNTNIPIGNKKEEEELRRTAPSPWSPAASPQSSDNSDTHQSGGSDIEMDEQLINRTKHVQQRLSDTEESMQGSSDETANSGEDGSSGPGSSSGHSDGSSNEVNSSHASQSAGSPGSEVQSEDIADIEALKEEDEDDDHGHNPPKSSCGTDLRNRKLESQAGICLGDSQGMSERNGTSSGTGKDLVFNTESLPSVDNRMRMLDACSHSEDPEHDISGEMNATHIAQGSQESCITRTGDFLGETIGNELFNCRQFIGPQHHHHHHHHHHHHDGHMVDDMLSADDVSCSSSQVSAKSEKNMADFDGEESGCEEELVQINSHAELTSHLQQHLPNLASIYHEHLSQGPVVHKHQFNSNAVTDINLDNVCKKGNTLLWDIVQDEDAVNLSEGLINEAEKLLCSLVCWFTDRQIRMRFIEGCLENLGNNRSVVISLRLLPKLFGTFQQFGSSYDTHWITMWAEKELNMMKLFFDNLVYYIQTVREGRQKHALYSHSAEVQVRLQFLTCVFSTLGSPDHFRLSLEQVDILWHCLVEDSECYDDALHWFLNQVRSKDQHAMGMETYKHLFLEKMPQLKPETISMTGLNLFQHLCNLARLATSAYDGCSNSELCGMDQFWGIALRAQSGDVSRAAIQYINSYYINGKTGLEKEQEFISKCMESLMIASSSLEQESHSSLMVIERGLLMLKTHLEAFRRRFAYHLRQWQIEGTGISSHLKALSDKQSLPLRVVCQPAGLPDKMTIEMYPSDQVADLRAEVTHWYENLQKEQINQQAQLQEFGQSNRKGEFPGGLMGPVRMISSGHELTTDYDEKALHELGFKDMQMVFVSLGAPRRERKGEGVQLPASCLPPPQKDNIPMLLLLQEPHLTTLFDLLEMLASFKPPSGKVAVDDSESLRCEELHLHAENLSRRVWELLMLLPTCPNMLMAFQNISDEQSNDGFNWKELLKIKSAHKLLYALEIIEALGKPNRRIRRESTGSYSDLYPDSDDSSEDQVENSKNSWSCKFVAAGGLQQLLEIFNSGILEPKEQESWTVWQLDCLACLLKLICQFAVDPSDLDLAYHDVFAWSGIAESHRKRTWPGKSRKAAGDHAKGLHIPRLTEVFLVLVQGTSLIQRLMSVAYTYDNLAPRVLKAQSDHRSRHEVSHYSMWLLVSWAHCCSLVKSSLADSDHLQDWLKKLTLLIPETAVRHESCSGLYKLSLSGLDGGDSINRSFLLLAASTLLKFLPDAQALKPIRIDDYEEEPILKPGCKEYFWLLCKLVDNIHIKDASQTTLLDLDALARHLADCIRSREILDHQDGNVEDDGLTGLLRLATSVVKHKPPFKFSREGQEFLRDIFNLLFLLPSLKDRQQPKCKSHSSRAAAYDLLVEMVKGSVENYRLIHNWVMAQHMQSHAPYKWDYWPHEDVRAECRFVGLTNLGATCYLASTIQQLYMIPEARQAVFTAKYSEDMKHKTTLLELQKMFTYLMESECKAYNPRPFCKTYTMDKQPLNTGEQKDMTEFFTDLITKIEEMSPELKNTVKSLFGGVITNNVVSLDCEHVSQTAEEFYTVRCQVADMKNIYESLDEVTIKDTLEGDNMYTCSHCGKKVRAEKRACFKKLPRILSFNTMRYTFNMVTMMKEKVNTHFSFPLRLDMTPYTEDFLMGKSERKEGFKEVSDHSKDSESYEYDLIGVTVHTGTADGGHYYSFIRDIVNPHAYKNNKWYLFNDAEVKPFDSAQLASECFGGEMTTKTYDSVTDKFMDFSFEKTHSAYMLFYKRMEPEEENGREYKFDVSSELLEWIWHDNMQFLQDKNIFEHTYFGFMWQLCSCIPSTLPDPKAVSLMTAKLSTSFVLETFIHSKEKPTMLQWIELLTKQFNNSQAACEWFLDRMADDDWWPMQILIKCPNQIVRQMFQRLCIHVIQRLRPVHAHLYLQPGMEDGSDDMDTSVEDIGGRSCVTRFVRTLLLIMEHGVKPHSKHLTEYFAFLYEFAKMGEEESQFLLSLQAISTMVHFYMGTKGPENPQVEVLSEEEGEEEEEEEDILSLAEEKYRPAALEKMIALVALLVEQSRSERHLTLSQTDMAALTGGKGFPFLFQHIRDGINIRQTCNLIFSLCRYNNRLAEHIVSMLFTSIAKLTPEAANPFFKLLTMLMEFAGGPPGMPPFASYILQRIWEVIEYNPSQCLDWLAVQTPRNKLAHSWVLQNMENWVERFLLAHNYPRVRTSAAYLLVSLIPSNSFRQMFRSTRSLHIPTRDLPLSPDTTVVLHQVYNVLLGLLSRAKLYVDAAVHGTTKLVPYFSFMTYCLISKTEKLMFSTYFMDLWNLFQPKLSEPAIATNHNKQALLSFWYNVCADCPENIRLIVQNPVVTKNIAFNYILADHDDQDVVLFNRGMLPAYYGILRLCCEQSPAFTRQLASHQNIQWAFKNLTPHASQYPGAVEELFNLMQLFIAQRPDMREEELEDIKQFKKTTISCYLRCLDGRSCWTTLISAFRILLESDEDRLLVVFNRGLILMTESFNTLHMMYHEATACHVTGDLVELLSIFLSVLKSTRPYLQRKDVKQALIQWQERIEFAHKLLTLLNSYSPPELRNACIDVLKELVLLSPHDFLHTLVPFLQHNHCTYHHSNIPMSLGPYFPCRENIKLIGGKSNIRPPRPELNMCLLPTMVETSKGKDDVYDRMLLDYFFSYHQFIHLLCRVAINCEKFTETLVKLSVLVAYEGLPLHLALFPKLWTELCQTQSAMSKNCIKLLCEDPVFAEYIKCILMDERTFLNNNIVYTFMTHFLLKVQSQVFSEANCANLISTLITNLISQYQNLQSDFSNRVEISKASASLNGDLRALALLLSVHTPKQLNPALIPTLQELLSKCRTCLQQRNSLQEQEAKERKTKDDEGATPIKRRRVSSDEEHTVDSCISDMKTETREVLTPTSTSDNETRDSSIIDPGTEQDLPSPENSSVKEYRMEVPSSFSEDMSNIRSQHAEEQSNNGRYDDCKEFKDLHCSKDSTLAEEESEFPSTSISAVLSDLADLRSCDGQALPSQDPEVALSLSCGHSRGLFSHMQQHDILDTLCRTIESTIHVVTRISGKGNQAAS
Summary of the method: (§1)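 Average log2 ratios of fragment over vehicle were obtained by unpaired t-test from global-median-normalised Spectronaut label-free quantities. Proteins with ≥2 unique peptides were included. HEK293T lysate (495 µg per sample) was treated in triplicate with fragment at 200 µM or vehicle for 3 h, then with Biotin-Ahx-Ub-VS at 0.5 µM final for 1 h, and labelled DUBs were NeutrAvidin-enriched and run by diaPASEF LC-MS/MS.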

USP36 = target: T1, USP36 (UniProt Q9P275)
T1 sequence (whole entry): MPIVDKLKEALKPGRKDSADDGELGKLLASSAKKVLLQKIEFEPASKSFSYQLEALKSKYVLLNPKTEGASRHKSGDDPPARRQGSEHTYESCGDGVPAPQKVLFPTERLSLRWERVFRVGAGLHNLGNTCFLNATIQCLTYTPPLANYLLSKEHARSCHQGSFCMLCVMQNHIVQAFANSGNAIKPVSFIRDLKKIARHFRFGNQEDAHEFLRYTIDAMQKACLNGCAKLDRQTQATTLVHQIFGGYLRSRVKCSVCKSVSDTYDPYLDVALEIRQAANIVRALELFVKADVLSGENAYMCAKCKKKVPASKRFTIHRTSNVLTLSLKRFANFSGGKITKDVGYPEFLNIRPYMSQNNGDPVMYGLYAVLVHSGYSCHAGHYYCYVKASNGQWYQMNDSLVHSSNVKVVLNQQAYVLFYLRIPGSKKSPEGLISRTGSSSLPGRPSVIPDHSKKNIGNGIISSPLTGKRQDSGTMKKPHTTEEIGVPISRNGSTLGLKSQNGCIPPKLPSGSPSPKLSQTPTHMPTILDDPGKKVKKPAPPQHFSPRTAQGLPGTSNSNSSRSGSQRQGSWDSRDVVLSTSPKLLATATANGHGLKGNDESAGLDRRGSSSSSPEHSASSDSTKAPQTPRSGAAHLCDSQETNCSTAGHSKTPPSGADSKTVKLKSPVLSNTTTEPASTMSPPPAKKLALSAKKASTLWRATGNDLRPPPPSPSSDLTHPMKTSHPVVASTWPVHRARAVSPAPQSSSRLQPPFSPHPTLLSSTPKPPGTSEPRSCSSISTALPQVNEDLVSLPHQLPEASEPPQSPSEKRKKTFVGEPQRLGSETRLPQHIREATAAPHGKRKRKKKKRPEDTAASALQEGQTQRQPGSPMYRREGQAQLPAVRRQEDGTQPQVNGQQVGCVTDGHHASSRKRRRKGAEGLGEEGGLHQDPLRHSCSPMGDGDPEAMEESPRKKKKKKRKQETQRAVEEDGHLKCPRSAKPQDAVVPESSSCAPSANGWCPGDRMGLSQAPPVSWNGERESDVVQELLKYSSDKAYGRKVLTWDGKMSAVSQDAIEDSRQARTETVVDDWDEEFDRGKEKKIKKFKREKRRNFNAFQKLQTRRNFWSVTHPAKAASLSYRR
Summary of the method: as §1

USP38 = target: T2, USP38 (UniProt Q8NB14)
T2 sequence (whole entry): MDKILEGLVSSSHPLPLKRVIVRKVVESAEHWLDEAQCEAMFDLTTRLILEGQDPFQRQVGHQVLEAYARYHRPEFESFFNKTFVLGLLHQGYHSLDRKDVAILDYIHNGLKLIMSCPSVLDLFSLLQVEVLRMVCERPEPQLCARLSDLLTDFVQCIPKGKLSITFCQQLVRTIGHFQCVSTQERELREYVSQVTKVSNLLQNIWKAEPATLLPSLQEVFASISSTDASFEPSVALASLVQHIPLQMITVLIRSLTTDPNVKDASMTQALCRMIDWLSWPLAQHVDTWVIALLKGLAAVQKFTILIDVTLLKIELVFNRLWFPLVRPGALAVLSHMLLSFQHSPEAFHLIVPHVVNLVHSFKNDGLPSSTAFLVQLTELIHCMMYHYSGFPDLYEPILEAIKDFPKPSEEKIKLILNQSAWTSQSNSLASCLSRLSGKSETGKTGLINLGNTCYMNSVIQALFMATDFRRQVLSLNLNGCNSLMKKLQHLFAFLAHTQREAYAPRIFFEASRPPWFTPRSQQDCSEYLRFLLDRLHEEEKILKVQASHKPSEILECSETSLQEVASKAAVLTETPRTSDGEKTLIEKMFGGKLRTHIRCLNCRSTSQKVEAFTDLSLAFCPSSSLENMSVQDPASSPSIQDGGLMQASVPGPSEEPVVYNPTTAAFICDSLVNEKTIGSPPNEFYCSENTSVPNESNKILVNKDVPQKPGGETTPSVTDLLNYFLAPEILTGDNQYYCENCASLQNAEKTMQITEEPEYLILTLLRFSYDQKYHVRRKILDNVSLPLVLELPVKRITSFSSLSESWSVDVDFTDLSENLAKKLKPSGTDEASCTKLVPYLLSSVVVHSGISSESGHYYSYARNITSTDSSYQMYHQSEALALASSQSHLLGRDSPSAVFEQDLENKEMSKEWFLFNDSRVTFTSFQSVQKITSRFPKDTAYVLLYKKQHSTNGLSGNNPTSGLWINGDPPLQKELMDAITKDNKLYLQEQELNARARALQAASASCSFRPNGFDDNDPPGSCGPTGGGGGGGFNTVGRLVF
Summary of the method: as §1

USP39 = target: T3, USP39 (UniProt Q53GS9)
T3 sequence (whole entry): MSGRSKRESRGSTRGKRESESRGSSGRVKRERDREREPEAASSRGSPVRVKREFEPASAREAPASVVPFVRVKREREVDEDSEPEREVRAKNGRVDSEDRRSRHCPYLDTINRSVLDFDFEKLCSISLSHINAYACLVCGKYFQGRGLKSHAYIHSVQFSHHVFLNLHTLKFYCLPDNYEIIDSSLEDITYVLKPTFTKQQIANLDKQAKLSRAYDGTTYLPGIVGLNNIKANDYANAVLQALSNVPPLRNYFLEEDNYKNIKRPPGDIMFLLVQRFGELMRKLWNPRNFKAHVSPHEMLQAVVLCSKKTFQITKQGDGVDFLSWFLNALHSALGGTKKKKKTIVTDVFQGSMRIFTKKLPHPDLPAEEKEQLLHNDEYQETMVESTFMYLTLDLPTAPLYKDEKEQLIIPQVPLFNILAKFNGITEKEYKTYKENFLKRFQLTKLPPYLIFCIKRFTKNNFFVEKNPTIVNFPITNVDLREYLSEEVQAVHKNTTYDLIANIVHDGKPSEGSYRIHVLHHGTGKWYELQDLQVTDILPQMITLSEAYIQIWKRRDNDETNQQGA
Summary of the method: as §1

USP4 = target: T4, USP4 (UniProt Q13107)
T4 sequence (whole entry): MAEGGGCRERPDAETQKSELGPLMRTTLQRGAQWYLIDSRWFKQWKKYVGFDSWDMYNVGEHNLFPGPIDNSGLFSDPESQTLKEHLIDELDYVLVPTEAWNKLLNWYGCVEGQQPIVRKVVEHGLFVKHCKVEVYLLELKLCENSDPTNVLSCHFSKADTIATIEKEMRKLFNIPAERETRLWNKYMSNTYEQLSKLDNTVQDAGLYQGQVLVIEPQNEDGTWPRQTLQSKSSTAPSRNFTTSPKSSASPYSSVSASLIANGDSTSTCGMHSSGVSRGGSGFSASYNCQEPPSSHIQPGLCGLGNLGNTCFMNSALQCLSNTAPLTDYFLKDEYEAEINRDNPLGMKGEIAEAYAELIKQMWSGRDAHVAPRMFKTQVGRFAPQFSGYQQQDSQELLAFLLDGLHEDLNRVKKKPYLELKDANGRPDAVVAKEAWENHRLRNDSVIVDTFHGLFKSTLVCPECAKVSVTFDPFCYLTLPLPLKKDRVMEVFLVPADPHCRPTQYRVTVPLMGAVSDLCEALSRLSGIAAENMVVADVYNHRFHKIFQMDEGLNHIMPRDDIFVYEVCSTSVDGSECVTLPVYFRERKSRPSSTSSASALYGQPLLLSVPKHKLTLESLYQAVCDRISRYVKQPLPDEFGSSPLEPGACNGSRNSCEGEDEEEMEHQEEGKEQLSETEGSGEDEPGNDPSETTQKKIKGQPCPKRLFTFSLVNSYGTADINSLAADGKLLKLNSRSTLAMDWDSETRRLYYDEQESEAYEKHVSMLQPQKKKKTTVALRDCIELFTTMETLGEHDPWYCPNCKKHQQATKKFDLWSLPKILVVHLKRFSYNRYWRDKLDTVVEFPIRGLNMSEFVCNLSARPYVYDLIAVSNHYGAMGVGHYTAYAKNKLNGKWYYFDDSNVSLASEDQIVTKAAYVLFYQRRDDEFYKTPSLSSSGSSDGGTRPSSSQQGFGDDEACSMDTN
Summary of the method: as §1

Measured: log2 ratio of Biotin-Ahx-Ub-VS probe labelling

CNC(=O)Cn1cc(NC(=O)CCl)cn1
inactive: USP34 -0.0314 | USP36 -0.0542 | USP38 -0.0407 | USP39 0.234 | USP4 -0.0895
